Experimental data from PubChem BioAssay AID624255 (Broad Institute, 2012).
Out of some 77,000 compounds screened, about 4,600 (6%) were called active. About 1% were inconclusive and are not listed. This is one part of a sample in which actives are shown more often than they occur. Values without a mark were called inactive.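 How the source made its calls: active means mean inhibition above about 93%, with at least 55% of replicates each passing it (limit read from the data, passing the limit was not always enough); inconclusive means only one of those two conditions holds; inactive means neither condition holds.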

Experiment: T. cruzi intracellular proliferation inhibitors, primary screen, cell-based, beta-gal Tulahuen parasites, NIH3T3 host, luminescence (AID 624255)
Settings: T. cruzi beta-gal in NIH3T3, GalScreen luminescence, 90 h; at 8.34 µM; active compounds read high

SMILES | inhibition
CC(C)CC#Cc1ccc2c(c1)O[C@H](CN(C)S(=O)(=O)c1cccc(F)c1)[C@@H](C)CN([C@@H](C)CO)S2(=O)=O | 119% (active)
C/C=C/c1cnc2c(c1)C(=O)N([C@@H](C)CO)C[C@@H](C)[C@@H](CN(C)C(=O)C1CCOCC1)O2 | -31.5%
COc1cccc(CNC(=O)C[C@H]2CC[C@@H](NC(C)=O)[C@@H](CO)O2)c1 | -45.2%
Cc1noc(C)c1S(=O)(=O)N(C)C[C@@H]1OCCCC[C@@H](C)Oc2ccc(NC(=O)c3ccccc3)cc2C(=O)N([C@@H](C)CO)C[C@@H]1C | 14.7%
COc1ccc(S(=O)(=O)N2CCCCN3[C@@H](CO)[C@@H](c4ccc(C#CCC(C)C)cc4)[C@@H]3C2)cc1 | 34.4%
C[C@@H]1CCCCO[C@H](CN(C)C(=O)CCC(F)(F)F)[C@H](C)CN([C@H](C)CO)C(=O)c2cc(NS(C)(=O)=O)ccc2O1 | 107% (active)
COc1ccc(C#Cc2cnc3c(c2)C(=O)N([C@H](C)CO)C[C@H](C)[C@H](CN(C)S(=O)(=O)c2ccc(F)cc2)O3)cc1OC | 104%
O=C(Nc1ccc2c(c1)[C@@H]1C[C@H](CC(=O)N3CCOCC3)O[C@@H](CO)[C@@H]1O2)c1ccc2c(c1)OCO2 | 103% (active)
COc1ccccc1-c1cn(CC[C@H]2CC[C@H](NC(=O)C3CCOCC3)[C@@H](CO)O2)nn1 | 7.67%
Cn1cnc(S(=O)(=O)N2C[C@@H](O)COC[C@@H]3O[C@H](CC(=O)NCc4ccc(F)cc4)CC[C@H]32)c1 | -30.6%
C[C@@H]1CN([C@H](C)CO)C(=O)c2cc(-c3ccc(C#N)cc3)cnc2O[C@@H]1CN(C)C(=O)Nc1ccccc1 | 33.2%
CC(C)NC(=O)N1CCCCN2[C@@H](CO)[C@@H](c3ccc(C#Cc4ccccc4)cc3)[C@@H]2C1 | 80.4%
CNC(=O)C[C@H]1CC[C@H]2[C@@H](COc3ccc(NC(=O)c4cccc(OC)c4)cc3C(=O)N2C)O1 | 3.49%
O=C(C[C@@H]1CC[C@H]2[C@@H](COC[C@@H](O)CN2C(=O)c2ccc3c(c2)OCO3)O1)NC1Cc2ccccc2C1 | -11.4%
O=C(C[C@H]1C[C@H]2c3cc(NC(=O)C4CCOCC4)ccc3O[C@H]2[C@@H](CO)O1)NCC1CC1 | -5.99%
C[C@@H]1CCCCO[C@@H](CN(C)Cc2ccc(C(F)(F)F)cc2)[C@H](C)CN([C@H](C)CO)C(=O)c2cc(NS(=O)(=O)c3ccc(F)cc3)ccc2O1 | 56.1%
C[C@@H]1CN([C@H](C)CO)S(=O)(=O)c2ccc(C#CCN(C)C)cc2O[C@H]1CN(C)C(=O)CC1CC1 | 92.5%
Cc1cccc(-c2ccc([C@@H]3[C@@H](CO)N4CCCCN(S(=O)(=O)c5cccs5)C[C@H]34)cc2)c1 | 118% (active)
Cc1ccc(S(=O)(=O)Nc2ccc3c(c2)C(=O)N(C)[C@H]2CC[C@H](CC(=O)O)O[C@H]2CO3)cc1 | 22.9%
COc1cccc(S(=O)(=O)Nc2ccc3c(c2)[C@@H]2C[C@@H](CC(=O)NCc4ccc(Cl)cc4)O[C@H](CO)[C@@H]2O3)c1 | 32.2%

SMILES | inhibition
O=C(c1cccnc1)N1C[C@H]2[C@@H](c3ccccc31)[C@H](CO)N2C(=O)C1CC1 | 32.1%
CCCNC(=O)[C@@H]1[C@@H](CO)[C@@H]2Cn3c(cccc3=O)[C@H]1N2C(=O)Nc1cc(F)ccc1F | 81.1%
CC=Cc1ccc2n(c1=O)C[C@@H]1[C@@H](CO)[C@H](C(=O)NCC(F)(F)F)N(CCc3ccccc3)[C@H]21 (mixture of isomers) | 47.7%
COCC#Cc1cnc2c(c1)C(=O)N([C@H](C)CO)C[C@@H](C)[C@@H](CN(C)C(=O)Nc1cccc(F)c1)O2 | 8.75%
CCCNC(=O)C[C@@H]1C[C@H]2c3cc(NC(=O)Nc4ccccc4F)ccc3O[C@H]2[C@H](CO)O1 | 10.8%
O=S(=O)(Cc1ccccc1)N1CCCCN2[C@@H](CO)[C@H](c3ccc(-c4ccccc4)cc3)[C@@H]2C1 | 110% (active)
CNC[C@H]1OCCCC[C@@H](C)Oc2ccc(NS(C)(=O)=O)cc2C(=O)N([C@H](C)CO)C[C@H]1C | 101% (active)
COc1ccc(-c2ccc([C@@H]3[C@@H](CO)N4CCCCN(C(=O)NC(C)C)C[C@H]34)cc2)cc1 | 73.2%
COc1ccc(S(=O)(=O)N(C)C[C@H]2OCCCC[C@H](C)Oc3ccc(NS(=O)(=O)c4c(C)noc4C)cc3C(=O)N([C@@H](C)CO)C[C@@H]2C)cc1 | 23.4%
C[C@@H]1CN([C@@H](C)CO)S(=O)(=O)c2ccc(C#Cc3ccccc3)cc2O[C@@H]1CN(C)C(=O)Nc1ccccc1 | 113% (active)
N#C[C@@H]1[C@@H](c2ccccc2)[C@@H](CO)N1C(=O)Cc1ccccc1 | 105% (active)
COc1ccc(NC(=O)N(C)C[C@@H]2OCCCC[C@@H](C)Oc3ccc(NC(=O)C4CCCCC4)cc3C(=O)N([C@@H](C)CO)C[C@@H]2C)cc1 | 36.5%
C[C@H]1CN([C@@H](C)CO)C(=O)c2cc(C#CC3CCCCC3)cnc2O[C@H]1CN(C)S(=O)(=O)c1ccccc1 | 104% (active)
O=C(C[C@@H]1CC[C@H]2[C@@H](COC[C@@H](O)CN2C(=O)c2ccc3c(c2)OCO3)O1)NC1CCCC1 | 27%
O=C(CN1CCOCC1)N1CCCCN2[C@H](CO)[C@H](c3ccc(-c4ccccc4)cc3)[C@@H]2C1 | 102% (active)
Cn1cnc(S(=O)(=O)N2CCCCN3[C@@H](CO)[C@@H](c4ccc(C#CC5CCCC5)cc4)[C@@H]3C2)c1 | 54.8%
CC(=O)N1[C@@H](CO)[C@@H]2c3ccccc3N(S(=O)(=O)c3ccccc3)C[C@@H]21 | 17.9%
CO[C@H]1CN(C)C(=O)c2cc(NC(=O)C3CCC3)ccc2OC[C@H](C)N(Cc2nccs2)C[C@H]1C | 16.8%
Cc1ccccc1S(=O)(=O)N1[C@H](C#N)[C@H](c2ccccc2)[C@H]1CO | -43.9%
CC(C)C#Cc1ccc([C@@H]2[C@H]3CN(C(=O)NC(C)C)CCCCN3[C@H]2CO)cc1 | 43.5%

SMILES | inhibition
O=C(C[C@@H]1CC[C@H]2[C@@H](COC[C@H](O)CN2C(=O)Nc2ccc(Cl)cc2)O1)NCC1CC1 | 9.76%
O=C(Nc1cc(Cl)cc(Cl)c1)N[C@@H]1CC[C@H](CCNS(=O)(=O)c2cccc(F)c2)O[C@H]1CO | 17.2%
O=C(Nc1ccccc1)[C@@H]1[C@@H](CO)[C@@H]2Cn3c(cccc3=O)[C@@H]2N1C(=O)C1CC1 | 90.7%
CCCNC(=O)[C@H]1[C@H](CO)[C@H]2Cn3c(ccc(-c4cccc(F)c4)c3=O)[C@@H]1N2C(=O)CC | 1.74%
O=C(CC1CC1)N1[C@@H]2CN(S(=O)(=O)c3ccc(F)cc3)c3ccccc3[C@@H]2[C@@H]1CO | 19.2%
CO[C@@H]1CN(C)C(=O)c2cc(NC(=O)C3CCCCC3)ccc2OC[C@@H](C)N(C(=O)Nc2ccc(C(F)(F)F)cc2)C[C@H]1C | 15.6%
COc1ccccc1NC(=O)N1C[C@H](O)COC[C@H]2O[C@H](CC(=O)NCCc3ccccc3)CC[C@@H]21 | -5.34%
Cc1cccc(-c2ccc([C@H]3[C@H](CO)N4CCCCN(S(=O)(=O)c5cn(C)cn5)C[C@@H]34)cc2)c1 | 41.5%
N#C[C@@H]1[C@@H](c2ccc(C3=CCCCC3)cc2)[C@@H](CO)N1C(=O)c1cccc(F)c1 | 5.72%
O=C(Nc1cccc(F)c1)N[C@@H]1CC[C@@H](CCn2cc(Cc3ccccc3)nn2)O[C@@H]1CO | 42.3%
COc1ccccc1NC(=O)N[C@H]1CC[C@@H](CCn2cc(C3(O)CCCC3)nn2)O[C@@H]1CO | 0.23%
CO[C@H]1CC[C@H]2CCOc3c(C#N)cccc3C(=O)N(C)CC3(CCCCC3)CC(=O)N(C)C[C@@H]1O2 | 13.3%
C[C@@H]1CN([C@@H](C)CO)C(=O)c2cc(NC(=O)Nc3cccc4ccccc34)ccc2O[C@H]1CN(C)Cc1ccc(Oc2ccccc2)cc1 | 121% (active)
O=C(C1CCC1)N1C[C@@H]2[C@H](c3ccccc31)[C@H](CO)N2C(=O)c1ccccc1 | 11.8%
CS(=O)(=O)N1[C@H](C(=O)NCc2ccncc2)[C@@H](CO)[C@@H]2Cn3c(ccc(C4=CCCCC4)c3=O)[C@@H]21 | 58.6%
COc1ccc(C#Cc2ccc3c(c2)O[C@@H](CN(C)C(=O)Nc2cccc(OC)c2)[C@H](C)CN([C@H](C)CO)S3(=O)=O)cc1 | 73.3%
CN1C(=O)c2cc(NC(=O)c3ccccc3)ccc2OC[C@@H]2O[C@@H](CC(=O)NC3CCCC3)CC[C@H]21 | 18.9%
CC=Cc1ccc2n(c1=O)C[C@@H]1[C@@H](CO)[C@H](C(=O)N(C)C)[C@H]2N1CCc1ccccc1 (mixture of isomers) | 37%
O=S(=O)(Cc1ccccc1)N1CCCCN2[C@@H](CO)[C@@H](c3ccc(-c4ccc(F)cc4)cc3)[C@@H]2C1 | 98.2% (active)
